Source: PubChem BioAssay AID624330 (Southern Research Specialized Biocontainment Screening …, 2012)
Out of some 340,000 compounds screened, about 2,100 (0.62%) were called active. Not all results are given here. Results with a measured potency or affinity are listed apart. Values without a mark were called inactive.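 Rule for the calls: active = first-screen hits whose inhibition reached a set limit at any dose in the follow-up dose series; inconclusive = inhibition above the set first-screen limit but never retested; inactive = the rest.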

What follows are compounds tested against Rac GTPase-activating protein 1 (Homo sapiens) (UniProt Q9H0H5) (assay: MgcRacGAP GTPase-activating activity inhibitors, confirmation, biochemical, ADP Hunter fluorescence, primary and confirmatory (AID 624330;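 note: fluorescence reports GDP produced by GAP-driven GTP hydrolysis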)). Conditions: MgcRacGAP-stimulated Rac1 GTP hydrolysis, at 30 µM, hits give high values, GST-tagged Rac1 F28L mutant substrate.
Chain of Rac GTPase-activating protein 1 (Homo sapiens) (Q9H0H5 whole entry, looked up): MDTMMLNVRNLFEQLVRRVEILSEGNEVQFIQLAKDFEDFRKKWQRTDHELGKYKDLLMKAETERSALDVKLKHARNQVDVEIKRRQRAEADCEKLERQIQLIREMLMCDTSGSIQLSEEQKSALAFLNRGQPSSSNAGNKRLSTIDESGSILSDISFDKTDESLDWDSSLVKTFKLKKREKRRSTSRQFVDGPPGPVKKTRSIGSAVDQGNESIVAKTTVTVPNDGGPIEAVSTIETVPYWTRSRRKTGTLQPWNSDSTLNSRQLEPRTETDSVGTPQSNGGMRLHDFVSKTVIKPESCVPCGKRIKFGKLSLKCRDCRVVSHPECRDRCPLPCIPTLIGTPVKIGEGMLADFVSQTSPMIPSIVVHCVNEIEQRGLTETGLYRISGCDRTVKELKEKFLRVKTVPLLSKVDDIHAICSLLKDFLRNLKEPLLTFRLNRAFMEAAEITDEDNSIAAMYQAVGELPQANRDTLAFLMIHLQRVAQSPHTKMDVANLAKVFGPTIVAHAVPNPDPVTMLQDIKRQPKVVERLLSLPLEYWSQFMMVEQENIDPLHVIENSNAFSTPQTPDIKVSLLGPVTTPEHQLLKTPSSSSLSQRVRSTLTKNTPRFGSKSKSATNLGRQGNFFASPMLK

`CCN(C(=O)COC(=O)c1cccc(-n2cnnn2)c1)C1CCCCC1` was tested. Which inhibition did it give?
The inhibition was 11.8%.

`Cc1sc2ncn(CC(=O)N3CCN(c4ccccc4F)CC3)c(=O)c2c1S(=O)(=O)N1CCOCC1` was tested. Which inhibition did it give?
The inhibition was 2.91%.

`Cc1ccc2c(N)c(C)ccc2c1` was tested. Which inhibition did it give?
Its inhibition is 12.7%.

For `COc1cc(Br)c(Br)cc1N`, which inhibition is on record?
The inhibition was -1.7%.

For `Cc1cc([N+](=O)[O-])ccc1N`, which inhibition is on record?
Its inhibition is -7.8%.

For `COc1cc(NC(N)=S)c(OC)cc1Cl`, which inhibition is on record?
Its inhibition is 10.5%.

How did the inhibition turn out when `COc1cc([N+](=O)[O-])ccc1N` was run?
The inhibition was 0.84%.

How did the inhibition turn out when `Cc1ccc(C)c(N)c1` was run?
Its inhibition is 6.49%.

How did the inhibition turn out when `COc1ccc(-c2nnc(N)s2)cc1OC` was run?
Its inhibition is 5.29%.

`Cc1cc(Cc2ccc(N)c(C)c2)ccc1N` was tested. Which inhibition did it give?
The inhibition was 4.21%.

`O=C(CSc1nccc(=O)[nH]1)NN(c1ccccc1)c1ccccc1` was tested. Which inhibition did it give?
Its inhibition is 11.2%.

With `O=C(NCC(c1ccco1)N1CCN(c2ccccc2)CC1)C(=O)NC1CCCC1` (centres undefined) as the compound, how does the inhibition read?
The inhibition was 4.87%.

How did the inhibition turn out when `CCCCCN(C(=O)CCC(=O)OCc1cccc(C)c1)c1c(N)n(CCCC)c(=O)[nH]c1=O` was run?
The inhibition was 5.1%.

How did the inhibition turn out when `O=C(CSc1nnc(COc2ccccc2)n1-c1ccccc1)c1cccs1` was run?
Its inhibition is 15.1%.

For `CCOC(=O)c1nc(C)nc(Sc2n[nH]c(-c3ccccc3)n2)c1C`, which inhibition is on record?
Its inhibition is 9.53%.

With `C/C(=N/OCC(=O)Nc1ccccc1)c1cccs1` as the compound, how does the inhibition read?
Its inhibition is 6.14%.

How did the inhibition turn out when `CCCCc1ccc(NC(=O)CN(C)CC(=O)Nc2ccccc2Cl)cc1` was run?
The inhibition was 11.5%.

How did the inhibition turn out when `O=c1cc(-c2ccc(Cl)c(Cl)c2)[nH][nH]1` was run?
The inhibition was 8.61%.

How did the inhibition turn out when `CCCCC(=O)N1C/C=C\C(c2ccc(OC)cc2)N(Cc2ccc(F)cc2)C(=O)C1` (centres undefined) was run?
The inhibition was 8.3%.

How did the inhibition turn out when `FC(F)(F)c1ccc(N/N=C/c2cccnc2)nc1` was run?
The inhibition was 4.55%.

How did the inhibition turn out when `COc1cc(/C=N/Nc2ccc(C(F)(F)F)cn2)cc(OC)c1O` was run?
Its inhibition is 13%.

With `O=C(O)c1ccc(/C=N/Nc2ccc(C(F)(F)F)cn2)cc1` as the compound, how does the inhibition read?
The inhibition was 13.8%.

Which inhibition does the source give for `O=[N+]([O-])c1ccc(NN=Cc2ccc(O)cc2O)nc1` here?
Its inhibition is 24.6%.

How did the inhibition turn out when `COc1ccc(/C=N/Nc2ncc(C(F)(F)F)cc2Cl)cc1OC` was run?
The inhibition was -7.93%.

`Cc1ncc(CO)c(/C=N/Nc2ccc(C(F)(F)F)cn2)c1O` was tested. Which inhibition did it give?
Its inhibition is 61.5%.

For `Cc1cccc(C(CC(=O)O)NC(=O)C(F)(F)F)c1` (centres undefined), which inhibition is on record?
The inhibition was 2.11%.

`C=CCN(CC=C)CCCOc1ccc(C)cc1OC` was tested. Which inhibition did it give?
Its inhibition is 14.4%.

For `Cc1ccc(NS(=O)(=O)c2ccc3c(c2)NC(=O)C(C)C(=O)N3)cc1C` (centres undefined), which inhibition is on record?
The inhibition was -6.55%.

Which inhibition does the source give for `CCC(Oc1ccccc1C)C(=O)N1CCCN(C)CC1` (centres undefined) here?
Its inhibition is 3.47%.

Which inhibition does the source give for `COc1cc(-c2nc3cnccn3c2NC(C)(C)CC(C)(C)C)ccc1O` here?
The inhibition was 17%.

Which inhibition does the source give for `CCOc1cc(-c2nc3ccccn3c2NCC2CCCO2)ccc1O` (centres undefined) here?
The inhibition was -4.32%.

For `COc1ccc(OC)c(/C=N/c2c(-c3ccc(O)c(OC)c3)nc3ccccn23)c1`, which inhibition is on record?
The inhibition was 4.63%.

For `Cc1ccc2nc(-c3ccccc3O)c(Nc3ccc4c(c3)OCCO4)n2c1`, which inhibition is on record?
The inhibition was 11.2%.

How did the inhibition turn out when `COc1cc(-c2nc3cnccn3c2Nc2ccc3c(c2)OCCO3)ccc1O` was run?
The inhibition was 15.7%.

Which inhibition does the source give for `Cc1cccc(C)c1Nc1c(-c2ccc(N3CCOCC3)cc2)nc2cnccn12` here?
Its inhibition is 13.6%.

How did the inhibition turn out when `COc1cc(-c2nc3cccc(C)n3c2NCC2CCCO2)ccc1O` (centres undefined) was run?
The inhibition was -43.9%.

For `COc1cc(-c2nc3ccccn3c2/N=C/c2cccc(OC)c2O)ccc1O`, which inhibition is on record?
Its inhibition is 10.6%.

For `O=C1CC2(CCCC2)C(=O)N1c1ccc(S(=O)(=O)NCC2CC2)cc1Cl`, which inhibition is on record?
The inhibition was 5.71%.

With `COc1ccc(OCc2nnc(SC3CCOC3=O)n2-c2ccccc2)cc1` (centres undefined) as the compound, how does the inhibition read?
Its inhibition is 11.2%.

With `c1nnc(-c2ccc3c(c2)OCO3)o1` as the compound, how does the inhibition read?
Its inhibition is 12.3%.

For `CC(C)(C)C(=O)NCc1ccc(C(=O)CSc2nnc(C3CC3)n2C2CC2)s1`, which inhibition is on record?
Its inhibition is 8.51%.

`C[C@]12C(=O)N(c3cccc(Cl)c3)C(=O)N1[C@@H]1c3ccccc3OC[C@@H]1[C@H]2c1ccccc1` was tested. Which inhibition did it give?
Its inhibition is 6.88%.

Which inhibition does the source give for `CCOC(=O)Cc1csc(SCC(=O)NC2CCS(=O)(=O)C2)n1` (centres undefined) here?
The inhibition was 0.45%.

How did the inhibition turn out when `Cc1cc(-c2ccc(Cl)cc2)n2nc(N)nc2n1` was run?
Its inhibition is 8.73%.

How did the inhibition turn out when `COc1ccc(C/C(N)=N/OC(C)=O)cc1OC` was run?
Its inhibition is 7.14%.

Which inhibition does the source give for `COc1cc(-c2nc3cnccn3c2Nc2ccccc2)ccc1O` here?
The inhibition was 30.3%.

Which inhibition does the source give for `COc1cc(-c2nc3cnccn3c2Nc2ccc(C(C)C)cc2)ccc1O` here?
Its inhibition is 21.9%.

Which inhibition does the source give for `CCOC(=O)C(C)Sc1nc(-c2ccccc2)nc2ccccc12` (centres undefined) here?
The inhibition was -2.03%.

For `ON=C1CCCC2CCCCC12` (centres undefined), which inhibition is on record?
Its inhibition is -2.9%.

Which inhibition does the source give for `CC(C)CNC(=O)CC(c1ccccc1)c1c(O)ccc2ccccc12` (centres undefined) here?
The inhibition was 10.5%.

How did the inhibition turn out when `CC(C)CC(=O)NC(c1ccccc1)c1c(O)ccc2ccccc12` (centres undefined) was run?
Its inhibition is 7.84%.

Which inhibition does the source give for `CN(Cc1ccccc1F)C(=O)CN1c2cccc3cccc(c23)S1(=O)=O` here?
The inhibition was 6.24%.

`COc1cccc(CNC(=O)CCS(=O)(=O)c2ccc3c(c2)NC(=O)CO3)c1` was tested. Which inhibition did it give?
Its inhibition is 12.4%.

For `CCCn1c(SCC(=O)NNC(=O)c2ccccc2)nnc1-c1cccnc1`, which inhibition is on record?
The inhibition was 12.3%.

`O=C(NCCO)c1cc2ccccc2c(=O)s1` was tested. Which inhibition did it give?
The inhibition was 6.83%.

For `COc1ccc2cc(C(=O)Nc3ccc(F)cc3)sc(=O)c2c1OC`, which inhibition is on record?
Its inhibition is 0.7%.

For `O=C(Nc1ccccc1)c1cc2ccccc2c(=O)s1`, which inhibition is on record?
The inhibition was -4.83%.

For `COc1ccc2cc(C(=O)Nc3ccc(Cl)cc3)sc(=O)c2c1OC`, which inhibition is on record?
Its inhibition is 7.43%.

Which inhibition does the source give for `CCN1C(=O)[C@H]2[C@H]3CN=C(SCc4ccc(C(=O)OC)cc4)N3[C@@](Cc3ccccc3)(C(=O)OC)[C@H]2C1=O` here?
Its inhibition is 11.1%.

How did the inhibition turn out when `COC(=O)C(Cc1c[nH]c2ccccc12)NC(=O)c1cccc(S(=O)(=O)N2CCCCC2)c1` (centres undefined) was run?
The inhibition was 2.63%.

For `CCOC(=O)c1ccc(NC(=O)C(=O)NCC2(c3ccc(OC)cc3)CCOCC2)cc1`, which inhibition is on record?
Its inhibition is 15.5%.

With `CC(C(=O)Nc1ccc(Cl)cc1)N1C(=O)NC2(CCCC2)C1=O` (centres undefined) as the compound, how does the inhibition read?
The inhibition was 3.21%.

How did the inhibition turn out when `CCN(CC(=O)NCc1ccc(F)cc1)C(=O)CN1CCN(c2cc(Cl)ccc2C)CC1` was run?
Its inhibition is 4.22%.

`O=[N+]([O-])c1cc(Br)c(O)c(C=Nc2ccc(N3CCOCC3)cc2)c1` was tested. Which inhibition did it give?
Its inhibition is 54.6%.

For `Cc1cc(O)c(C=Nc2ccc(N3CCOCC3)cc2)c(C)c1Cl`, which inhibition is on record?
Its inhibition is 24.8%.

For `Oc1ccc(N=Nc2cccc(Cl)c2)cc1C=Nc1ccc(N2CCOCC2)cc1`, which inhibition is on record?
Its inhibition is 7.02%.

With `CCOc1ccc(N=Cc2ccccc2O)cc1` as the compound, how does the inhibition read?
The inhibition was 4.12%.

`CCN(CC)c1ccc(C=Nc2ccc(N(C)C)cc2)c(O)c1` was tested. Which inhibition did it give?
Its inhibition is 19.7%.

`COc1ccc(N=Cc2ccccc2O)cc1` was tested. Which inhibition did it give?
Its inhibition is 7.18%.

With `Cn1c(O)c(C=Nc2ccc(N3CCOCC3)cc2)c(=O)n(C)c1=S` as the compound, how does the inhibition read?
The inhibition was 10.4%.

How did the inhibition turn out when `Cc1ccc(N=Cc2ccc(O)cc2O)cc1F` was run?
Its inhibition is 2.37%.

`CS(=O)(=O)c1ccc(Cl)c(NC(=O)COC(=O)CNC(=O)c2ccccc2)c1` was tested. Which inhibition did it give?
Its inhibition is 6.09%.

`O=C(Cc1cccc(F)c1)Nc1ccc2c(c1)CCC2` was tested. Which inhibition did it give?
Its inhibition is 6.98%.

Which inhibition does the source give for `C=C(c1ccccc1Cl)[n+]1ccccc1` here?
The inhibition was -11.7%.

How did the inhibition turn out when `N#CCCN(Cc1cccnc1)C(=S)NC(=O)c1ccco1` was run?
The inhibition was 5.92%.

How did the inhibition turn out when `O=C(OCC(=O)N1CCCC1)c1c(Cl)ccc(Cl)c1Cl` was run?
Its inhibition is -3.47%.

For `Cc1nc(C(=O)N(C)C)nn1-c1cc(Cl)ccc1Cl`, which inhibition is on record?
Its inhibition is 9.33%.

`Cc1ccc(-n2c(C(C)C)nc3oc4ccccc4c(=O)c3c2=O)cc1` was tested. Which inhibition did it give?
The inhibition was 0.93%.

With `Oc1ccc(Br)cc1/C=N/N1CCCCC1` as the compound, how does the inhibition read?
The inhibition was 6.18%.

`Oc1ccc(Br)cc1C=Nc1ccc(Cl)cc1` was tested. Which inhibition did it give?
Its inhibition is 8.07%.

How did the inhibition turn out when `Cc1cc(C)cc(NC(=O)c2cccc(NC(=O)c3ccco3)c2)c1` was run?
The inhibition was -0.13%.

`O=C(Nc1cccc(NC(=O)c2ccco2)c1)c1cccc(Br)c1` was tested. Which inhibition did it give?
Its inhibition is 7.43%.

With `COc1ccccc1NC(=O)c1oc2ccccc2c1NC(=O)C1CC1` as the compound, how does the inhibition read?
The inhibition was 1.66%.

`CCn1c(=O)c(C(=O)CN(C)Cc2ccc(F)cc2)c(N)n(Cc2ccccc2)c1=O` was tested. Which inhibition did it give?
Its inhibition is 5.49%.

`CCOc1ccc(CN(C)CC(=O)c2c(N)n(Cc3ccccc3)c(=O)n(CC)c2=O)cc1OC` was tested. Which inhibition did it give?
Its inhibition is 5.23%.

For `Cc1cccc(NC(=O)c2nc[nH]c2C(=O)N[C@@H](CC(C)C)C(=O)OCc2ccccc2)c1`, which inhibition is on record?
The inhibition was 5.96%.

How did the inhibition turn out when `Cc1cc(C)cc(NC(=S)N2CCC(C(=O)c3ccc(F)cc3)CC2)c1` was run?
Its inhibition is -15.2%.

With `CC(C)CN(C(=O)c1cc2ccccc2o1)c1c(N)n(CC(C)C)c(=O)[nH]c1=O` as the compound, how does the inhibition read?
Its inhibition is 7.89%.

Which inhibition does the source give for `Cc1nn(-c2ccccc2)c(C)c1NC(=O)COC(=O)CCOc1ccccc1` here?
The inhibition was 2.57%.

`CC(=O)Nc1ccc(N/C=C2/CCCC2=O)cc1` was tested. Which inhibition did it give?
Its inhibition is 14.8%.

Which inhibition does the source give for `Cc1ccc(N/C=C2\CCCCC2=O)c(C)c1` here?
Its inhibition is 5.15%.

`COCC(=O)Nc1ccc(Nc2ccccc2)cc1` was tested. Which inhibition did it give?
The inhibition was 15.4%.

Which inhibition does the source give for `CCC(CC)C(=O)Nc1ccc(Nc2ccccc2)cc1` here?
Its inhibition is 28%.

With `c1ccc(Nc2ccccc2)cc1` as the compound, how does the inhibition read?
The inhibition was 3.58%.

With `CCCCC(CC)C(=O)Nc1ccc(Nc2ccccc2)cc1` (centres undefined) as the compound, how does the inhibition read?
Its inhibition is 22.3%.

How did the inhibition turn out when `O=C(O)CCC(NS(=O)(=O)c1ccc(N2CCCC2=O)cc1)C(=O)O` (centres undefined) was run?
Its inhibition is -1.24%.

For `CCOc1ccc(S(=O)(=O)N2CCN(C(=O)c3cc(-c4ccccc4)nn3-c3ccccc3)CC2)cc1`, which inhibition is on record?
The inhibition was 6.52%.

`CNC(=O)C(=O)Nc1ccc2c(c1)N(S(=O)(=O)c1cccs1)CCC2` was tested. Which inhibition did it give?
Its inhibition is 4.61%.

Which inhibition does the source give for `CN(CCCC1CCCC1)C(=O)c1cc(COc2c(F)cccc2F)on1` here?
Its inhibition is 7.43%.
